# Compound activity as filed in PubChem BioAssay.
# Shown are actives, neighbours in structure and some others; about 4% of the full set was active somewhere.
# esBAF inh: Bmi1 luciferase reporter increase in mESCs, primary screen, esBAF inhibitor project, mouse ES cells, Bmi1 luciferase knock-in, single point; 24 h; 100% = twice the neutral-well signal; reporter increase, % at 12.5 µM; hit rate 2% among 350,000; AID 602393, 2012; in the data active means activation above about 40%; inconclusive means no clear call, values can overlap the other calls;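 further: 0% = median of the plate's neutral control wells and 100% = double that signal; a rise in the Bmi1 reporter signal indicates esBAF inhibition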
# Wnt act: Wnt/beta-catenin pathway activators, primary screen, cell-based, plate reader, single point; activation, % at 9.35 µM; Wnt/beta-catenin reporter cell assay, activator; hit rate 1.2% among 300,000; AID 743398, 2014; in the data active means activation above about 30%, passing the limit was not always enough; inconclusive means no clear call, values can overlap the other calls;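 further: 0% = neutral control wells and 100% = positive control wells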
# MITF TRPM1 HTS: activators of MITF-driven TRPM1 promoter reporter, primary screen, cell-based, SK-MEL-5, luciferase, single point | SK-MEL-5 TRPM1-promoter luciferase, 24 h; % of positive control, neutral wells = 0 | activation, % at 12.5 µM | hit rate 0.75% among 300,000;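 active means mean activation of at least 80% with every replicate also reaching 80%; inconclusive means mean reaches 80% but some replicate falls short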;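 further: 0% = neutral control wells and 100% = parthenolide positive control wells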
# MITF TRPM1 inh: inhibitors of MITF-dependent TRPM1 promoter reporter, primary screen, cell-based, SK-MEL-5, single point, luciferase; hit rate 0.83% among 330,000; AID 488899, 2010; SK-MEL-5 TRPM1 promoter luciferase, 24 h; inhibition, % at 12.5 µM;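 active means mean inhibition across replicates of 60% or more, whatever share of single replicates reaches that level; inconclusive means some that reach 60%, reason not given; inactive means mean inhibition across replicates below 60%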
# Statin myotox sup: suppressors of statin myotoxicity in C2C12 myotubes, primary screen, cell-based, single point, plate reader. AID 602340, 2012. C2C12 myotubes + simvastatin, ATP luminescence, 48 h; scaled: DMSO 0, geranylgeraniol control 100. hit rate 0.78% among 330,000. rescue of ATP level, % at 7.49 µM;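 active means mean ATP rescue above about 67%, or every replicate alone reaching that limit, limit read from the data, passing the limit was not always enough; inconclusive means no clear call, values can overlap the other calls; inactive means mean under the limit and some replicate under it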;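 further: myotubes were challenged with 10 µM simvastatin during compound exposure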
# LMP1 NFkB inh: EBV LMP1-driven NF-kappaB luciferase reporter inhibitors, primary screen, cell-based, luminescence, single point; LMP1-induced NF-kappaB luciferase reporter cells; inhibition, % at 12.5 µM; hit rate 0.69% among 350,000; AID 504558, 2011; in the data active means inhibition above about 41%; inconclusive means no clear call, values can overlap the other calls;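 further: 0% = neutral control wells and 100% = reference inhibitor control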
# Starred values were filed as active, the others as inactive; ? = inconclusive; . = no result given.
SMILES,esBAF inh,Wnt act,MITF TRPM1 HTS,MITF TRPM1 inh,Statin myotox sup,LMP1 NFkB inh
Cc1ccccc1N(C)C(=O)C1CCCN(c2ncnc3c2nc2n3CCCCC2)C1 (stereo not drawn),3.2,28.0,-11.6,12.3,4.2,0.0
CC(=O)c1cnc2c(-c3ccc(Cl)cc3)c(C)nn2c1C,-0.9,.,18.2,-17.8,-19.5,-3.9
CCn1c(NC(=O)c2ccc(C)cc2)c2ccccc2nc1=O,.,.,3.7,-3.6,.,79.2*
O=C(Nc1ccccc1F)c1oc2ccccc2c1NC(=O)C1CC1,5.7,-0.3,12.9,-17.9,-35.7,3.6
C[C@@H]1CCCCO[C@H](CN(C)Cc2ccc(C(F)(F)F)cc2)[C@H](C)CN([C@H](C)CO)C(=O)c2cc(NS(=O)(=O)c3cccs3)ccc2O1,4.7,.,.,.,-60.3,.
CCS(=O)(=O)N1Cc2ccccc2CC1C(=O)Nc1nc(C)cs1 (stereo not drawn),.,4.8,19.6,-21.2,.,-10.7
Cc1cc(NC(=O)CCC(=O)N(Cc2ccco2)C(C(=O)NC2CCCC2)c2ccccc2)no1 (stereo not drawn),3.8,0.9,-5.5,7.1,60.8,-1.8
C/C(=N\Nc1cccc2cccnc12)c1ccc[nH]1,47.2*,41.8*,47.5,-47.6,-13.7,-34.9
COc1ccc(OC)c(/C=C/c2ccc3cccc(O)c3n2)c1,.,9.5,-7.5,4.7,.,17.6
C=CCn1c(=O)/c(=C/c2ccc(Cl)cc2)s/c1=C(\C#N)c1nnc2n1CCCCC2,1.8,-2.3,7.1,-7.5,2.7,71.2*
CC(C)Sc1ncnc2c1oc1ccccc12,32.8,.,47.6,-45.0,20.3,-17.4
Cc1ccc(-c2nc(CS(=O)CC(=O)NC3CCCCC3)c(C)o2)cc1 (stereo not drawn),-2.2,-1.3,-3.9,7.3,104.9*,-1.1
CO[C@@H](CN(C)C(=O)c1ccccc1F)[C@@H](C)CN([C@H](C)CO)S(=O)(=O)c1ccc(F)cc1,-2.9,.,.,.,1.1,.
O=C1OCCC1Sc1nc2ccccc2s1 (stereo not drawn),4.3,.,-1.4,2.1,11.9,-4.0
c1ccc(-c2nnc(-c3ccccn3)nn2)nc1,.,35.9*,35.8,-28.8,.,-1.5
CNc1c(C(=O)O)ccc2c1C(=O)c1ccccc1C2=O,.,-0.9,-14.1,14.3,.,6.5
CC1CCN(C(=O)N2c3ccccc3Sc3ccccc32)CC1,7.8,-1.3,.,6.1,13.1,-1.1
O=C(Nc1ncccc1O)c1ccc(S(=O)(=O)NCc2ccco2)cc1,.,-6.9,.,.,.,42.6*
COc1ccc(N(CC(=O)Nc2cccc(C(F)(F)F)c2)S(C)(=O)=O)cc1,10.2,2.3,.,-8.1,-2.6,-3.3
C[C@H]1C=C(C(=O)NCc2ccccc2)O[C@@H](OCc2ccc(CO)cc2)C1,-4.6,47.8*,5.3,-3.6,13.6,-7.7
OC1CCCCC1Sc1nc2ccccc2s1 (stereo not drawn),53.5*,28.2,55.4,-56.8,2.1,-5.6
O=C(Nc1nnc(S(=O)(=O)N2CCOCC2)s1)c1cccc(F)c1,58.1*,20.2,.,.,-11.0,-19.6
O=C(N/N=C/c1ccc([N+](=O)[O-])s1)C(O)c1ccccc1 (stereo not drawn),.,-1.4,-67.3,69.4*,.,-5.5
CCOc1ccc(NC(=S)Nc2ccc(OCc3ccccc3)cc2)cc1,.,20.0,8.9,-8.4,.,-5.5
CO[C@H]1CN(C)C(=O)c2cc(NC(=O)Nc3ccccc3)ccc2OC[C@H](C)N(C(=O)CC2CC2)C[C@@H]1C,47.8*,.,.,.,-20.9,.
SMILES,esBAF inh,Wnt act,MITF TRPM1 HTS,MITF TRPM1 inh,Statin myotox sup,LMP1 NFkB inh
COCC#Cc1ccc([C@@H]2[C@H](CO)N3CCCCN(Cc4ccncc4)C[C@@H]23)cc1,-0.1,.,.,.,-0.8,.
Cc1ccc2c(c1)c1c3n2CCCNC3CCC1 (stereo not drawn),6.1,0.5,.,-11.3,-19.3,-32.7
CCCCN1C(=O)C(CC(=O)NCc2ccco2)CC(C(=O)N(C)C)=C1C (stereo not drawn),-0.6,-1.4,.,.,-5.5,2.0
COc1cccc(-c2cc3nc(NCc4ccc5occc5c4)n(C)c(=O)c3s2)c1,61.0*,29.5,.,.,-6.8,.
CC(=O)c1c(C)[nH]c(C(=O)OCC(=O)c2ccc(C)s2)c1C,56.2*,20.8,61.8,-64.3,0.2,-11.0
O=C(/C=C/c1ccccc1F)c1cccc([N+](=O)[O-])c1,.,15.3,-24.6,30.0,.,45.5*
COc1ccc(OCc2cnc(Cl)s2)cc1,28.8,1.8,39.8,-40.6,.,0.6
COc1ccc2c(c1)/C(=C\c1cccc(/C=C3/C(=O)Nc4ccc(OC)cc43)n1)C(=O)N2,.,-4.6,-98.1,98.3*,.,89.4*
C[C@@H]1CN([C@H](C)CO)C(=O)Cc2cc(NC(=O)C3CCCCC3)ccc2O[C@H]1CN(C)Cc1ccc(Cl)c(Cl)c1,1.4,.,.,.,139.4*,.
COc1cccc(C(=O)Nc2ccc(C(=O)c3ccccc3)cc2)c1,42.0*,5.6,.,-1.9,-1.9,6.7
CC(=O)Nc1sc2c(c1C#N)CCC(C)C2 (stereo not drawn),17.8,0.1,14.5,-15.2,111.1*,6.4
O=C(NCc1ccncc1)c1ccc2nc(Cc3ccccc3F)oc2c1,8.8,-1.5,0.6,2.6,-4.9,14.3
Cc1cccc2cc(/C=C3\N=C(c4ccccc4)OC3=O)c(N3CCOCC3)nc12,-9.4,.,-8.2,6.4,-9.0,-9.9
CC(=O)c1ccc2c(c1)C1C=CCC1C(C(=O)O)N2 (stereo not drawn),.,0.8,2.7,3.3,.,-0.7
CC(OC(=O)c1ccc(-n2cnnn2)cc1)C(=O)Nc1ccc(F)c(F)c1F (stereo not drawn),-3.5,1.6,0.8,0.5,-2.4,-1.5
O=C(N/N=C/c1sc2ccccc2c1O)c1cccc2ccccc12,.,.,-41.9,43.9,.,53.9*
Cc1noc(C)c1S(=O)(=O)Nc1ccc2c(c1)C(=O)N([C@H](C)CO)C[C@H](C)[C@H](CN(C)Cc1ccc(Cl)c(Cl)c1)OCCCC[C@@H](C)O2,-2.5,.,.,.,35.0,.
O=C(Nc1cccc(S(=O)(=O)C(F)F)c1)c1ccc(S(=O)(=O)N2CCCC2)cc1,0.8,-3.0,-4.0,12.9,-4.0,0.8
Cc1cc(/C=N/n2cnnc2)c(C)n1-c1ccc(Cl)cc1,.,-3.2,-11.8,9.4,.,3.3
CN(C)CCNC(=O)c1cccc2c(-c3ccc(F)c(F)c3)coc12,-0.8,-1.5,.,.,-5.6,.
COc1ccc(C)cc1NCc1cc(=O)oc2cc(-c3ccccc3)c(O)cc12,62.1*,.,34.0,-35.4,0.4,-9.9
COc1ccccc1N1CCN(C2=Nc3cccc4cccc2c34)CC1,37.7,-2.6,94.6*,-94.8,-27.0,-13.6
COc1ccc(C(=O)Nc2ccccc2C(=O)Nc2ccccn2)cc1,?,9.2,.,-48.7,-7.3,-1.6
O=C(Nc1nnc(N2CCCCCC2)s1)c1cc(-c2ccc(Br)cc2)on1,-3.0,2.1,14.6,-17.5,-7.2,86.3*
